This is an account of results in PubChem BioAssay.

Activity calls are given as the source filed them.

Assay [1] has as its target Albumin (Bos taurus) (UniProt P02769). Kind of assay: compounds binding labelled BSA control protein – biochemical, small-molecule microarray, Alexa647 label, 635/667 nm fluorescence, artefact control for SMM control protein annotation, profiling panel (AID 1118).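 Also: score merges 667 nm emission intensity and signal-to-noise per printed compound spot.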 As to conditions: BSA-A647 binding, fluorescence 635 nm, higher = more signal.
Assay [2] in a line: probe aXIP binding to arrayed compounds – biochemical, NeuroSMM set, 635/667 nm fluorescence, primary screen (AID 1119).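 Also: probe is the protein aXip251-270 applied at 1 µg/mL to compound-printed slides; binding of probe to printed compounds measured as 667 nm fluorescence plus signal to noise.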 The settings on record: small-molecule microarray, higher = more signal, called active from +8 up or from −8 down.
Assay [3] is described as follows: probe aNOTCH3 binding on compound microarray – biochemical, small-molecule microarray, 635/667 nm fluorescence, primary screen (AID 1120).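 Also: probe is a biotin-tagged antibody raised against NOTCH3 rather than NOTCH3 protein; score merges spot fluorescence near 667 nm with spot signal to noise.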 The settings on record: higher = more signal.
A short description of assay [4]: probe aNOTCH2 binding on compound microarray – biochemical, small-molecule microarray, 635/667 nm fluorescence, primary screen (AID 1121).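 Also: score merges feature fluorescence read at 667 nm with its signal to noise.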 The settings on record: higher = more signal.
The target of assay [5] is Carbonic anhydrase 2 (Homo sapiens) (UniProt P00918). Kind of assay: compounds binding carbonic anhydrase 2 – biochemical, small-molecule microarray, Alexa647-labelled CAII, profiling panel (AID 1122). As to conditions: CAII-A647 binding fluorescence, higher = more signal.
The nature of assay [6]: COS7 lysate on small-molecule microarray, probe aHis, 635 nm (AID 1123).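 Also: z-score combines 667nm fluorescence intensity with signal-to-noise per printed compound spot.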 As to conditions: COS7 cell lysate, fluorescence, higher = more signal.
Assay [7] is described as follows: probe aLAP1 signal on lysate-treated microarray – cell lysate, small-molecule microarray, COS7 lysate, primary screen (AID 1124).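 Also: lysate comes from COS7 cells expressing LAP1 and is applied at 0.3 µg/mL; score merges spot fluorescence near 667 nm with signal-to-noise over triplicate slides.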 The settings on record: probe aLAP1, fluorescence, higher = more signal.
Assay [8] concerns Sam68 (KHDRBS1). Kind of assay: compounds binding KHDRBS1 protein – biochemical, small-molecule microarray, 635 nm fluorescence, primary screen (AID 1125).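 Also: score merges 667 nm channel intensity with signal to noise over triplicate slides.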 As to conditions: higher = more signal.
The subject of assay [9] is Chordin-like protein 2 (CHRDL2). Kind of assay: compounds binding chordin-like 2 – biochemical, small-molecule microarray, 635 nm fluorescence, primary screen (AID 1126).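 Also: printed compound slides probed with Chrdl2 protein at 4 µg/mL for 1 h at 4 C; score merges 667 nm emission intensity with signal to noise over three replicate slides.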 The settings on record: fluorescence 635 nm, higher = more signal.
Assay [10] deals with Concanavalin-A (Canavalia ensiformis) (UniProt P02866). Kind of assay: compounds binding concanavalin A lectin – biochemical, small-molecule microarray, Alexa647 label, 635 nm, artefact control for SMM control protein annotation, primary screen (AID 1127).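 Also: z combines 667 nm emission intensity with signal-to-noise across three replicate slides.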 The settings on record: ConA-A647 binding fluorescence, higher = more signal.
Assay [11] can be described thus: compounds binding Alexa647 anti-His antibody – biochemical, small-molecule microarray, 635 nm fluorescence, artefact control for SMM control protein annotation, primary screen (AID 1128).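 Also: score merges feature fluorescence with signal-to-noise for each printed compound spot.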 As to conditions: higher = more signal.
Assay [12] relates to Human papillomavirus type 1a E7 protein (residues 1-88). Kind of assay: HPV1a E7 small-molecule binders, primary screen, biochemical, small-molecule microarray, residues 1-88, 635 nm (AID 1129). As to conditions: small-molecule microarray binding, fluorescence 635 nm; higher = more signal.
In assay [13] the target is Focal adhesion kinase 1 (Homo sapiens) (UniProt Q05397). Kind of assay: PTK2 protein binding on printed compound slides – biochemical, small-molecule microarray, 635/667 nm fluorescence, BSA, DTT, primary screen (AID 1130).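 Also: composite of spot emission at 667 nm and signal to noise over triplicate slides.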 The settings on record: 635 nm fluorescence, higher = more signal.
For assay [14], the system named is Fibrinogen (Alexa647-labelled). Description: Alexa647-fibrinogen binding to printed small molecules – biochemical, small-molecule microarray, 635/667 nm fluorescence, artefact control for SMM control-protein annotation, profiling panel (AID 1131).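 Also: z-score merges 667 nm fluorescence with per-spot signal-to-noise over triplicate slides.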 The settings on record: fibrinogen-A647 binding fluorescence, higher = more signal.
The target of assay [15] is Follistatin (Homo sapiens) (UniProt P19883). Description: FST protein binding to printed compounds – biochemical, small-molecule microarray, 635/667 nm fluorescence, primary screen (AID 1132). The settings on record: 635 nm fluorescence, higher = more signal.
Assay [16] deals with Fibroblast growth factor 2 (Homo sapiens) (UniProt P09038). Description: basic fibroblast growth factor binding to printed compounds – biochemical, small-molecule microarray, 635/667 nm fluorescence, primary screen (AID 1133). As to conditions: FGF2, fluorescence 635/667, higher = more signal.
Assay [17] is described as follows: JC-1 mitochondrial potential readout, lung cancer cells – cell-based, A549, JC-1 fluorescence, basal, 24 h, 100 nL, profiling panel (AID 1138).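 Also: A549 lung adenocarcinoma cells under basal conditions with no added stimulus; test concentration not given here.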 The settings on record: higher = more signal.
For assay [18], the system named is Lefty1. Kind of assay: Lefty1 protein binding to printed compounds – biochemical, small-molecule microarray, 635/667 nm fluorescence, primary screen (AID 1139). The settings on record: fluorescence 635/667, higher = more signal.
Assay [19] concerns wheat germ agglutinin (Triticum aestivum), Alexa647-labelled. Kind of assay: Alexa647-WGA lectin binding to printed small molecules – biochemical, small-molecule microarray, 635/667 nm fluorescence, artefact control for SMM control-protein annotation, profiling panel (AID 1140).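 Also: score merges 667 nm feature emission with signal to noise over triplicate slides.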 The settings on record: WGA-A647 binding, 635 nm fluorescence, higher = more signal.
Assay [20] deals with Luciferin 4-monooxygenase (Photinus pyralis) (UniProt P08659). Description: inhibition of purified Photinus pyralis luciferase – biochemical, luminescence, purified enzyme, 2006 set, primary screen (AID 1141).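 Also: cell-free assay with purified firefly luciferase at 100 ng per well in PBS; test concentration not given here.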 The settings on record: purified firefly luciferase, SteadyGlo luminescence, 30 min; higher = more signal, called active from +8 up or from −8 down.
Luciferin 4-monooxygenase (Photinus pyralis), sequence (P08659 whole entry, looked up): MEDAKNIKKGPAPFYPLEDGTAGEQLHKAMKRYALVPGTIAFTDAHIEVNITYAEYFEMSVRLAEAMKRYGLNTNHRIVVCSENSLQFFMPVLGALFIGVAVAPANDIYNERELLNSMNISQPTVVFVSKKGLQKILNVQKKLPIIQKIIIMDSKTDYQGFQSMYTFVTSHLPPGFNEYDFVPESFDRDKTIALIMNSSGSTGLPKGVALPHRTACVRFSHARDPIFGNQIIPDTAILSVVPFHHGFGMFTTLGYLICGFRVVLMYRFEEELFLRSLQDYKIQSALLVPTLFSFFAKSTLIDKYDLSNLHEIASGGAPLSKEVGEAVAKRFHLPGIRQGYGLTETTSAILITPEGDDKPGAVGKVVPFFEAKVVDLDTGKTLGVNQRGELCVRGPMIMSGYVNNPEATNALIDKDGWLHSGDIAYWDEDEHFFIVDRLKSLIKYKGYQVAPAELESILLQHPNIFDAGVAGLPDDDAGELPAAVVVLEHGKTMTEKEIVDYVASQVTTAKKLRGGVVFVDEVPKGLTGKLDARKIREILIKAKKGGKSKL

Follistatin (Homo sapiens), sequence (P19883 whole entry, looked up): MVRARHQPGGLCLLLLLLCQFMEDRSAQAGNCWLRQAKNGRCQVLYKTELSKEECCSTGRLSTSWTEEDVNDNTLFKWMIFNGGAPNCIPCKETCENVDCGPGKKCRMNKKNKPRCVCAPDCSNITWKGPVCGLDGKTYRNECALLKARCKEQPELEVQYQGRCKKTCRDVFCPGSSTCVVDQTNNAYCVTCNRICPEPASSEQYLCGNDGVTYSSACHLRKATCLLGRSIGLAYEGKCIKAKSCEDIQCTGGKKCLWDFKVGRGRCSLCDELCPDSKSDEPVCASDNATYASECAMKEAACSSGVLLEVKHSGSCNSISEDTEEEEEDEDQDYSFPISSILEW
Fibroblast growth factor 2 (Homo sapiens), sequence (P09038 whole entry, looked up): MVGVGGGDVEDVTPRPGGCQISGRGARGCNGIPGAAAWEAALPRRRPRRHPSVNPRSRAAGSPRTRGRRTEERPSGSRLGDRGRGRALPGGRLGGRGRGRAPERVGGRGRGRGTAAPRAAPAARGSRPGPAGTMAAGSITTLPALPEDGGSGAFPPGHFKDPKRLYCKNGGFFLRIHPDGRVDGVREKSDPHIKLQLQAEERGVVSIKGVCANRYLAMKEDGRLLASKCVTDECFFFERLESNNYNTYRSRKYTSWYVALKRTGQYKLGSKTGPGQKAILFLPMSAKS
Focal adhesion kinase 1 (Homo sapiens), sequence (Q05397 whole entry, looked up): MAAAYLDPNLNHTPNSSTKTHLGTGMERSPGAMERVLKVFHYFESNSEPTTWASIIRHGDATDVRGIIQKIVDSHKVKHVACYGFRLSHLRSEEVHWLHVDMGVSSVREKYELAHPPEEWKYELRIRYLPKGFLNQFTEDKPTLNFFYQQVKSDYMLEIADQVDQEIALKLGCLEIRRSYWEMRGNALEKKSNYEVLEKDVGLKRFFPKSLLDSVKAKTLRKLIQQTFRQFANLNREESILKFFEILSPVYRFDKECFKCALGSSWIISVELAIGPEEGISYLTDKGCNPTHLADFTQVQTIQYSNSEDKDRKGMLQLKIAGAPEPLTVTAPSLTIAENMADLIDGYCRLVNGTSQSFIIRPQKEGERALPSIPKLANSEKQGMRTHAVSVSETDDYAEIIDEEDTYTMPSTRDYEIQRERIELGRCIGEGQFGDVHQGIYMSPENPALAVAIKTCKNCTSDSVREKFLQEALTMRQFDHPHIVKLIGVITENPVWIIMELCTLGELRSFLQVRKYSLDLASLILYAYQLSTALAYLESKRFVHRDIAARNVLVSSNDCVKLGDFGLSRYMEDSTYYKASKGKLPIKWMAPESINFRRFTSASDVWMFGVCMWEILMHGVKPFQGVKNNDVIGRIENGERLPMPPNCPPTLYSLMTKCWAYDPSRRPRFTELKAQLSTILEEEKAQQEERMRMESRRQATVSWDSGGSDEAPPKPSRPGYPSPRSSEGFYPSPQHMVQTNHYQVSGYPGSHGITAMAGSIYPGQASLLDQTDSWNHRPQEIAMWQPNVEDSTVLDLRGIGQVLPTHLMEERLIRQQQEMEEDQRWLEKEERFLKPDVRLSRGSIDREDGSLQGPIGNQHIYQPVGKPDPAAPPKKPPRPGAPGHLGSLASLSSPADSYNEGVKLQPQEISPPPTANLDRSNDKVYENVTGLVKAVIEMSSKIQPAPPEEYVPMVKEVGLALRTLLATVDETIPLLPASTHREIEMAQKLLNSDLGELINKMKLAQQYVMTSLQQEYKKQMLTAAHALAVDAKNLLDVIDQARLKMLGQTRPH
Concanavalin-A (Canavalia ensiformis), sequence (P02866 whole entry, looked up): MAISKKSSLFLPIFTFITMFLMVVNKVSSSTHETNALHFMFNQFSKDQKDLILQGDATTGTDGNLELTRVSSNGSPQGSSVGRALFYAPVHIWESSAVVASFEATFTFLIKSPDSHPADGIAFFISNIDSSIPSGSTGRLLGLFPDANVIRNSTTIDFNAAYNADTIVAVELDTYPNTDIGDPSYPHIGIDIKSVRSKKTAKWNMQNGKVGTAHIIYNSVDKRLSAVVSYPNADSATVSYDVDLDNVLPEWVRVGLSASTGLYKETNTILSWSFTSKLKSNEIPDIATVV
Albumin (Bos taurus), sequence (P02769 whole entry, looked up): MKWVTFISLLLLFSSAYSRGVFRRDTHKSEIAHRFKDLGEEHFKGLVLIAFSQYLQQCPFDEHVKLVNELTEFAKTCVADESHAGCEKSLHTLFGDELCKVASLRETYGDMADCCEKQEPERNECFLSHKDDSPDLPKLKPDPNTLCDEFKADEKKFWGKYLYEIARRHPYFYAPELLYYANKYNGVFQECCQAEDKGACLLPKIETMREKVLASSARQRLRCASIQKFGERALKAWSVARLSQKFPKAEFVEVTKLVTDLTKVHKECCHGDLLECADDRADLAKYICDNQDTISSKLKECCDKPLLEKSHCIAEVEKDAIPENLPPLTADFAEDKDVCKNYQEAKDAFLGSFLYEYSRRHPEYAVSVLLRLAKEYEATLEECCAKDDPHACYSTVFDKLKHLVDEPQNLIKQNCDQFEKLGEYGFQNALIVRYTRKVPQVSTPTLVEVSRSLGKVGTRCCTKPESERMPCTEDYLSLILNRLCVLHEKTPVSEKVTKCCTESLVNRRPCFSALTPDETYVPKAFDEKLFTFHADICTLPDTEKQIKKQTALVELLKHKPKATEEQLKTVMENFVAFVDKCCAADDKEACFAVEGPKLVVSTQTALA

Regarding `[N-]=[N+]=NCc1ccccc1[C@@H]1OC(c2ccc(OCCCO)cc2)=N[C@]1(Cc1ccccc1N=[N+]=[N-])C(=O)O`, the composite z-score in assay [1] was determined as 1; in assay [3], 0.663; in [4] it was 0.481; in [5], 0.566; in [6], 2.4; in assay [7], 0.262. In addition, the composite z-score in [8] is 1.31; in assay [9], -0.126; in assay [10] it was 1.13; in assay [11] it was 3.38; in assay [12] it was 1.23; in assay [13] it was 0.334. Also, the composite z-score in [14] was 1.04; in assay [15], 1.1; in assay [16], 0.626; in [18], -0.132; in assay [19], 1.21. The composite Z-score in [2] was -0.164 (inactive). For the same molecule, the z-score in [17] is -0.652; in assay [20], -5.68 (inactive).
On to `C=CCNC(=O)[C@H]1[C@@H]2C(=O)O[C@@H](c3ccccc3)[C@@H](c3ccccc3)N2[C@@H](c2ccc(OCCO)cc2)[C@]12C(=O)Nc1ccccc12`, for which the composite z-score in assay [1] is 0.989; in [3] it was -0.261; in assay [4], -0.0877; in [5], 0.74; in assay [6], 2.7; in assay [7], 1.15. Further, the composite z-score in assay [8] is 1.29; in [9], -0.832; in assay [10], 1.13; in assay [11] it was 2.03; in [12], 0.905; in assay [13] it was 0.624. Besides, the composite z-score in assay [14] was 0.861; in assay [15] it was -0.034; in assay [16] it was -0.342; in [18], -0.0965; in assay [19], 1.22. In addition, in assay [2], the composite Z-score was 1.76 (inactive). The z-score is -0.287 in [17] and -0.0907 (inactive) in assay [20].
In the case of `O=C(NC1CC1)[C@@H]1c2ccccc2C(=O)N(Cc2ccc(OC(F)(F)F)cc2)[C@H]1c1ccc(CO)cc1`, the composite z-score in [1] is 0.22; in [3] it was -0.1; in [4], -0.0974; in assay [5], 0.642; in assay [6], 1.41; in [7], -0.169. Further, the composite z-score in assay [8] was 0.932; in [9], -0.584; in assay [10], -0.037; in [11] it was -0.0809; in [12] it was 0.836; in [13], 0.234. For the same molecule, the composite z-score in [14] is -1.39; in assay [15], 0.664; in [16] it was 0.668; in assay [18] it was 0.39; in assay [19], 0.331. Moreover, the composite Z-score in assay [2] was 0.061 (inactive). The z-score in assay [17] was 1.39; in assay [20], 1.12 (inactive).
Consider `COC(=O)[C@@]1(Cc2ccc(OC)cc2)[C@H]2c3cc(C(=O)N4CCCC4)n(CCn4cc([N+](=O)[O-])nc4C)c3C[C@H]2CN1C(=O)c1ccccc1`, for which the composite z-score in assay [1] came to 1.05; in assay [3], 1.67; in [4], 1; in assay [5], 0.62; in assay [6], 3.37; in assay [7], 0.913. For the same molecule, the composite z-score was found to be 0.654 in assay [8]; 0.406 in assay [9]; 0.716 in assay [10]; 3.4 in assay [11]; 1.2 in assay [12]; 1.07 in [13]. Further, the composite z-score in [14] is 1; in assay [15], 0.116; in [16], -0.322; in assay [18], -0.19; in assay [19], 0.907. Moreover, the composite Z-score in assay [2] was 0.146 (inactive). In addition, the values for the z-score in assay [17] and in [20] were 1.33 and 1.22 (inactive), respectively.
As for `COc1ccccc1CN1C(=O)c2ccccc2[C@](Cc2ccccc2I)(C(=O)NCC(C)C)[C@@H]1c1ccc(CO)cc1`, the composite z-score is -0.133 in assay [1]; -0.0693 in assay [3]; -0.0241 in assay [4]; 0.542 in assay [5]; 1.97 in assay [6]; 0.675 in assay [7]. For the same molecule, the composite z-score in [8] was 0.781; in assay [9], -0.483; in [10], 0.792; in assay [11], -0.718; in [12] it was 0.654; in assay [13], -0.299. The composite z-score in assay [14] was 0.378; in [15] it was 1.05; in assay [16], 0.133; in assay [18], -0.803; in assay [19], 0.0043. For the same molecule, the composite Z-score in [2] was 0.688 (inactive). Besides, the z-score in [17] is 2.54; in assay [20], -1.22 (inactive).
